Test in all cases: NCI-60 one-dose screen, 48 h (100 = growth as untreated, 0 = no growth, -100 = all killed)
What all share (details): 10 µM unless noted

Assay [1] relates to NCI-H23 lung.
The test system of assay [2] is NCI-H226 lung.
Assay [3] relates to NCI-H322M lung.
For assay [4], the system named is HOP-62 NSCLC.
For assay [5], the system named is NCI-H460 lung.
Assay [6] deals with HOP-92 NSCLC.
The test system of assay [7] is NCI-H522 lung.
The test system of assay [8] is A549/ATCC NSCLC.
For assay [9], the system named is 786-0 renal.
Assay [10] relates to COLO 205 colon.
Assay [11] relates to DU-145 prostate.
In assay [12] the test system is K-562 leukemia.
Assay [13] concerns MALME-3M melanoma.
Assay [14] deals with MDA-MB-231 breast.
In assay [15] the test system is SF-268 CNS.
Assay [16] concerns SF-295 CNS.
The subject of assay [17] is SF-539 CNS.
Assay [18] has as its system UACC-257 melanoma.
Assay [19] deals with M14 melanoma.

Compounds without any hit were thinned out: in the full panel of roughly 83,000, 20% have a hit.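 A percent growth of 40 corresponds to 60% growth inhibition; 0 means no net growth; -100 means all cells died. Active threshold: below 10.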 Unmarked numbers belong to inactive results. Calls of active or inactive are those of the source.

Among the data in PubChem BioAssay (NCI) are growth values, retold here.

Consider `COc1ccccc1Nc1cc(O)c2c(=O)cc(-c3ccccc3)oc2c1`, for which the growth in [1] was 51.5%; in [2], 76.8%; in assay [3] it was 80.1%; in assay [4], 35.6%; in [5], 11.4%; in [6] it was 62.2%. In addition, the growth was 7.64% (active) in assay [7]; 33.7% in [8]; 49.2% in assay [9]; 76.8% in [10]; 45.6% in [11]; 11.6% in [12]. The growth in assay [13] was 44.1%; in [14], 39.2%; in assay [15], 44.9%; in assay [16], 25.9%; in assay [17] it was 28.3%; in [18], 54%. In addition, the growth in [19] is 20.8%.

For `FC(F)(F)Oc1cccc(-c2cc(NCCCCCCNc3cc(-c4cccc(OC(F)(F)F)c4)nc4ccc(N5CCCC5)cc34)c3cc(N4CCCC4)ccc3n2)c1`, the growth in assay [1] was -19.9% (active); in assay [2], 68.5%; in [3], -79.3% (active); in [4] it was -14% (active); in [5], -52.1% (active); in assay [6], -23.9% (active). The growth is -49.5% (active) in [7]; -75% (active) in [8]; -83.4% (active) in [9]; -51.9% (active) in [10]; -5.9% (active) in [11]; -48.7% (active) in [12]. The growth was -96.2% (active) in assay [13]; -91.5% (active) in assay [14]; -65.5% (active) in assay [15]; 34.1% in assay [16]; 8.48% (active) in assay [17]; -9.02% (active) in [18]. In addition, the growth in assay [19] was -84% (active).

`Cc1cc(C)c(C=O)c(C)c1`: the growth in assay [1] is 101%; in assay [2], 95.2%; in [3], 106%; in assay [4], 72.4%; in [5], 106%; in assay [6], 86.4%. The growth in assay [7] is 82.7%; in assay [8], 72.1%; in assay [9], 96.2%; in [10], 107%; in [11] it was 117%; in assay [12], 100%. For the same molecule, the growth was 114% in assay [13]; 112% in [14]; 104% in [15]; 101% in [16]; 106% in assay [17]; 74.5% in [18]. The growth in assay [19] is 84.3%.

Regarding `Cn1c(COC(=O)NCCN2CCOCC2)nc2c(N3CCOCC3)nc(-c3ccccc3)nc21`, the growth in [1] was -48.2% (active); in assay [2] it was -65% (active); in assay [3] it was 69%; in assay [4] it was 23.2%; in [5] it was 1.27% (active); in assay [6], -62.8% (active). The growth in [7] is -44.6% (active); in assay [8] it was 30.7%; in [9] it was -83.9% (active); in [10], -45.7% (active); in [11], -81.6% (active); in [12], 0.451% (active). Moreover, the growth was -91.9% (active) in assay [13]; -88.9% (active) in assay [14]; -36.8% (active) in assay [15]; 57% in assay [16]; -98.7% (active) in assay [17]; -46.6% (active) in assay [18]. For the same molecule, the growth in assay [19] is -75.9% (active).

On to `CC(=O)c1c[nH]c2ccc(-c3ccnc(Nc4ccc(NC(=O)C5CCCC5)c(CN5CCOCC5)c4)n3)cc12`, for which the growth in [1] is -36.4% (active); in [2], -0.452% (active); in assay [3], -11.5% (active); in [4], 2.51% (active); in assay [5], -60.6% (active); in assay [6] it was -5.65% (active). For the same molecule, the growth in [7] was -17.9% (active); in [8], 4.82% (active); in assay [9], 0.29% (active); in [10], -31.9% (active); in assay [11], -1.77% (active); in assay [12], 5.74% (active). The growth was -81.8% (active) in assay [13]; -8.4% (active) in assay [14]; -41.7% (active) in assay [15]; -46.2% (active) in assay [16]; -84.6% (active) in assay [17]; -27.5% (active) in assay [18]. Besides, the growth in assay [19] was -67.7% (active).

As to `CC1=CC2(C)/C=C(C)/C=C\CC(O)/C=C3/C=CC(=C4C(=O)OC2(CC1C)C4=O)OC3` (configuration not stated), the growth in assay [1] was -97.5% (active); in assay [2], 59.4%; in [3], 98.8%; in [4], 90.9%; in assay [5] it was 29.2%; in assay [6] it was -75.7% (active). The growth in [7] was -50.5% (active); in assay [8], 8.64% (active); in assay [9] it was -92.1% (active); in assay [10] it was -80.5% (active); in assay [11], -85.4% (active); in assay [12], 2.75% (active). The growth in assay [13] is -96.3% (active); in [14] it was 24.2%; in assay [15] it was -22.4% (active); in [16] it was 41.4%; in [17], -82.1% (active); in assay [18], -57% (active). Besides, the growth in assay [19] was -77.1% (active).

For `O=C(Nc1ccc(F)cc1)c1c(NC(=O)C(F)(F)F)sc2c1CCCCC2`, the growth in assay [1] is -5.63% (active); in assay [2], -6.78% (active); in assay [3], 11%; in [4] it was -23.5% (active); in [5], 2.16% (active); in [6] it was -28.5% (active). Also, the growth in assay [7] is 2.42% (active); in assay [8] it was 5.88% (active); in assay [9] it was -10.4% (active); in [10], -18.6% (active); in assay [11] it was 16.9%; in [12] it was 6.57% (active). The growth in [13] is -21.1% (active); in assay [14] it was -20.4% (active); in assay [15], 4.27% (active); in assay [16] it was -42.4% (active); in assay [17] it was -0.67% (active); in [18], -23.9% (active). Moreover, the growth in [19] is -3.37% (active).

Take `CC[C@H](C)[C@@H]1NC(=O)[C@H](Cc2ccc(O)cc2)N(C)C(=O)[C@H](Cc2ccccc2)NC(=O)CN(C)C(=O)[C@@H]2CCCN2C(=O)[C@@H](Cc2ccccc2)N(C)C(=O)[C@H](CC(C)C)NC1=O`: the growth is -15.1% (active) in [1]; -8.47% (active) in assay [2]; -20.2% (active) in assay [3]; 0.573% (active) in [4]; -26.5% (active) in assay [5]; -3.08% (active) in [6]. Also, the growth in [7] was 0.571% (active); in assay [8] it was 2.11% (active); in [9] it was 10.6%; in [10], -25.1% (active); in [11] it was 0.387% (active); in [12], 6.28% (active). In addition, the growth in assay [13] was -25.5% (active); in assay [14], -12.6% (active); in assay [15], -5.16% (active); in [16], -23.5% (active); in [17], -24.8% (active); in assay [18] it was -0.97% (active). For the same molecule, the growth in assay [19] was -69.4% (active).
